Data from the supplement of paper PMC8728848.
This excerpt belongs to a sample that is enriched for the strongest signals.

Assays:
Assay in all cases: glycan array binding signal (z-score within array); higher = stronger binding
Settings in all cases: glycan notation: IUPAC condensed, linker removed; mutation: N130D
[1] = biological target: Neu5Ac(a2-3)Gal(b1-4)GlcNAc(b1-3)Gal(b1-3)GlcNAc
Procedure, shortened: (§1)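 From the Consortium for Functional Glycomics database, 3228 arrays were curated, keeping only those whose protein sequence was available. Binding is given as a within-array Z-score averaged across arrays sharing a protein sequence and across linkers. Negative Z-scores can be read as non-binding.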

[2] = biological target: Neu5Ac(a2-3)Gal(b1-4)GlcNAc(b1-6)GalNAc
Procedure, shortened: as §1

[3] = biological target: Neu5Ac(a2-3)Gal(b1-4)[Fuc(a1-3)]GlcNAc(b1-3)GalNAc
Procedure, shortened: as §1

[4] = biological target: Neu5Ac(a2-6)Gal(b1-4)GlcNAc(b1-2)Man(a1-3)[GlcNAc(b1-4)][Neu5Ac(a2-6)Gal(b1-4)GlcNAc(b1-2)Man(a1-6)]Man(b1-4)GlcNAc(b1-4)GlcNAc
Procedure, shortened: as §1

[5] = biological target: Neu5Ac(a2-6)Gal(b1-4)GlcNAc(b1-2)Man(a1-6)Man(b1-4)GlcNAc(b1-4)GlcNAc
Procedure, shortened: as §1

[6] = biological target: Neu5Ac(a2-6)Gal(b1-4)GlcNAc(b1-3)Gal(b1-4)GlcNAc(b1-2)Man(a1-3)[Neu5Ac(a2-6)Gal(b1-4)GlcNAc(b1-3)Gal(b1-4)GlcNAc(b1-2)Man(a1-6)]GalNAc
Procedure, shortened: as §1

[7] = biological target: Neu5Ac(a2-6)Gal(b1-4)GlcNAc(b1-6)GalNAc
Procedure, shortened: as §1

[8] = biological target: Neu5Ac(a2-6)Gal(b1-4)GlcNAc(b1-6)[Gal(b1-3)]GalNAc
Procedure, shortened: as §1

[9] = biological target: Neu5Ac(a2-8)Neu5Ac(a2-3)Gal(b1-4)Glc
Procedure, shortened: as §1

[10] = biological target: Neu5Ac9Ac(a2-3)Gal(b1-4)GlcNAc
Procedure, shortened: as §1

B1: Pwp5 DD (Candida glabrata) (protein)
chain: MGSSHHHHHHSSGLVPRGSHMASANPVPLTNVCYFPEEYPRQAGFRAITAGLASTILQGSVDELLNYSGLSSLTTQQTTTTTPNFQLPTLPLPTNVYGLTVVPLYLLVQLQGYFVPPVSGQYTFSLENTDDAAIIFFGNPSAFPCGDLSAWPQASADDITVTDGTFPSRTLFLKAGVAYPMRISYYNSLGSGNLAVSFTDPGGTKRTNWNGYIWRYNSCSTCTYT
- glycan array binding signal (z-score) [1]: -0.723
- glycan array binding signal (z-score) [2]: 0.366
- glycan array binding signal (z-score) [3]: 3.63
- glycan array binding signal (z-score) [4]: 3.92
- glycan array binding signal (z-score) [5]: 0.32
- glycan array binding signal (z-score) [6]: 0.149
- glycan array binding signal (z-score) [7]: 0.08
- glycan array binding signal (z-score) [8]: -0.062
- glycan array binding signal (z-score) [9]: -0.613
- glycan array binding signal (z-score) [10]: -0.213
